Many of the other results were omitted from the sample, so hits are more common in it than they were.
Methyltransferases = Primary Screen for Target Class Profiling of Small Molecule Inhibitors of Methyltransferases; purified enzyme, MTase-Glo SAH luminescence; active compounds read low; calls only at 40 µM; actives 3.9% (n = 25,000); AID 1745853, 2022; call rule not given here
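Each enzyme was assayed with SAM and its substrate. SAH formation detected by MTase-Glo luminescence; single-point 40 uM screen[…].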
The depositor's hits bear a star; i = inactive; + = active, no number; ! = repeats disagree. On the % scale 0 is the no-effect control and ±100 the full control effect.

SMILES	Methyltransferases
Cc1ccc(-c2c(-c3nn(C)c4ncnc(N5CC[C@H](N6CCCCC6)C5)c34)cnn2C)cc1	i
O=C(O)C1=CC(=C(c2ccc(O)c(C(=O)O)c2)c2ccc(O)c(C(=O)O)c2)C=CC1=O	+
COc1ccccc1CNC(=O)C1(C)Cn2nc(-c3ccccc3)cc2C(=O)N1Cc1ccco1 (stereo not drawn)	i
Cn1cc(CN2CCN(c3ccc(C#N)cn3)CC2)c(-c2ccccc2)n1	i
Fc1ccccc1CN1CCCC2(CCN(c3cnccn3)C2)C1 (stereo not drawn)	i
CN1CCC[C@@H]1Cc1c[nH]c2ccc(CCS(=O)(=O)c3ccccc3)cc12	+!
C/C=C(\C)C(=O)OC1C(C)C2(O)C3C=C(C)C(=O)C3CC(CO)=CC2C2C(C)(C)C12OC(C)=O (stereo not drawn)	i
CC(C)c1cccc2c(-c3ccccc3)cc(-c3ccc(-c4ccc(C(=O)O)cc4)[nH]3)nc12	+
CC(C)(Sc1ccc(CCN(CCCCC2CCCCC2)C(=O)NC2CCCCC2)cc1)C(=O)O	+!
Cc1ccc(NC(=O)N2CCC(c3noc(COCC4CC4)n3)CC2)cc1F	i
O=C1C(SCCO)=C(SCCO)C(=O)c2ccccc21	+
CC1CCN(S(=O)(=O)c2ccc3c(ccn3CC(=O)NCc3ccccc3F)c2)CC1	i
Cc1cc(NS(=O)(=O)c2cc3c(cc2C)n(C)c(=O)n3C)ccc1Br	i
CN(C)C[C@@H]1CN(S(C)(=O)=O)C[C@H]1NC(=O)c1ccc2[nH]ccc2c1	i
O=C(c1ccn[nH]1)N1CCCCC1c1nc(CCOCC2CCCC2)no1 (stereo not drawn)	i
CCOC(=O)N1CCC(N[C@@H]2CC[C@@H]2NC(=O)CCn2cncn2)CC1	i
O=c1c2ccccc2n2c(-c3cccc(Cl)c3)nnc2n1CCc1ccccc1	i
C/C(=C\CCC(C)CCO)C(=O)O[C@@H]1[C@@H](O)[C@H](OC2OC=C(C(=O)O)C3CCC(C)(O)C23)O[C@H](CO)[C@H]1O (stereo partly drawn)	i
COc1ccc(CN2C(=O)c3cc(-c4ccco4)nn3CC2(C)C(=O)NC2CCCCC2)cc1 (stereo not drawn)	i
Cc1ccccc1Cn1nc2n(CCC(C)C)c(=O)c3ccccc3n2c1=O	i
CC(=O)NC(Cc1c[nH]c2ccccc(=O)c12)C(=O)O (stereo not drawn)	+
COCCN(C)Cc1ccc2nc3sc(C(=O)N(C)C4CCCCC4)cn3c2c1	+
COc1cc(/C=C/C(=O)O[C@@H]2C[C@@](O)(C(=O)O)C[C@@H](O)[C@@H]2O)ccc1O	i
COc1ccc(-c2cnc3n[nH]c(-c4ccccc4C)c3n2)cn1	i
CCc1c(-c2ccccc2)c(-c2ccccc2)nn1-c1ccccc1-c1cccc(OCC(=O)O)c1	+
SMILES	Methyltransferases
CC(=O)OC/C(=C/C(=O)O)CC[C@@H]1C(CO)=CC[C@@H]2C(C)(C)CCC[C@@]12C	+
COc1cccc(C(=O)NCC2CCCN(Cc3ccccn3)C2)c1OC (stereo not drawn)	i
CC1CCCC2OC2C(=O)c2c(O)cc(O)cc2CC(=O)O1 (stereo not drawn)	i
Cn1nc(C2CCN(C(=O)c3ccccn3)CC2)c2c1CCOC2	i
Cc1c(F)cc(C(=O)NC2CC2)cc1-c1ccc(C(=O)NCC(C)(C)C)cn1	i
COCCCNC(=O)C1(C)Cn2nc(-c3ccccc3)cc2C(=O)N1c1ccc(OC)cc1 (stereo not drawn)	i
Cc1cc2c(cc1C1(c3ccc(C(=O)O)cn3)CC1)C(C)(C)CCC2(C)C	i
CNC(=O)N1CCC(C2CCN(C(=O)CCn3cccn3)C2)CC1 (stereo not drawn)	i
CCC(C)NC(=O)c1ccc2c(=O)n(C)c3nn(CC(=O)Nc4ccc(F)cc4)c(=O)n3c2c1 (stereo not drawn)	i
COc1ccc(S(=O)(=O)Nc2nc(-c3cccc([N+](=O)[O-])c3)cs2)cc1OC	i
CCCNC(=O)CNC(=O)C1(C)Cn2c(cc3ccccc32)C(=O)N1C (stereo not drawn)	i
Cc1nc(N2CCCCC2)n(CC(=O)Nc2ccc(Br)cc2)c(=O)c1C	i
Cc1ccc(NC(=O)Cn2nc3n(C(C)C)c(=O)c4ccc(C(=O)NC(C)C)cc4n3c2=O)cc1F	i
CC1(O)CC(O)C2C(C(=O)O)=COC(OC3OC(CO)C(O)C(O)C3OC(=O)/C=C/c3ccc(O)cc3)C21 (stereo not drawn)	i
Cc1cc(S(=O)(=O)NCCN2CCOCC2)ccc1Cl	i
COCCN(C)C[C@@H]1CN(C(=O)c2ccc(Cl)s2)C[C@@H]1CO	i
CC1=C(C)C(=O)OC(C(C)(O)C2CCC3C4CC=C5CC(OC6OC(COC7OC(CO)C(O)C(O)C7O)C(O)C(O)C6O)CC(O)C5(C)C4CCC32C)C1 (stereo not drawn)	i
CC(C(=O)N1CCN(c2ccccn2)CC1)n1ccc2cc(S(=O)(=O)N3CCCC3)ccc21 (stereo not drawn)	i
